58 molecules from PubChem BioAssay AID652126 (The Scripps Research Institute Molecular Screening Center, 2013) can be followed below.

Screen size: about 370,000 compounds; about 3,700 (1%) were called active.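 Rule for the calls: active = activation above the mean over all tested compounds plus 3 SD (cut at about 0.9% in these data); inactive = the rest.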 What follows is part of a selection rich in actives, with near analogues and random picks from the rest.

The assay concerns Nuclear hormone receptor DAF-12 (Strongyloides stercoralis). The assay can be described thus: S. stercoralis DAF-12 nuclear receptor activators, primary screen, cell-based, luminescence, HEK293, GRIP1 co-expression, lit1-tk-luc (AID 652126).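 Note: 0% = DMSO-only wells and 100% = 3 µM delta7-dafachronic acid wells.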 The conditions noted are these: HEK293 ssDAF-12/GRIP1 lit1-tk-luc reporter, at 6.8 µM, hits give high values, % of 3 µM dafachronic acid response.
Take `Cc1nc(CNc2ncnc3ccc(-c4ccc5c(c4)OCO5)cc23)cs1`: the activation is -1.38% (inactive).

As for `CCc1cc(C(c2ccccc2OC)N2CCOCC2)c(NC(=O)c2ccccc2)s1` (stereo not drawn), the activation was -1.1% (inactive).

As for `Cn1c(NCc2cccnc2)nc2cc(-c3ccc(F)cc3)sc2c1=O`, the activation was -1.06% (inactive).

With `N[C@@H](Cc1ccccc1)C(=O)N1CCC[C@@H]1C(=O)N1CCC2CCN(S(=O)(=O)c3ccccc3)CC21` (stereo partly drawn), the activation is -0.75% (inactive).

In the case of `COc1ccc(C=C(C#N)C#N)c(CSc2ccccn2)c1`, the activation was 2.1% (active).

Turning to `Cc1ccc(NC(=O)Nc2cccc(C(F)(F)F)c2)nc1`, the activation was 4.62% (active).

For the molecule `Cc1ccc(SCCSc2ncccn2)cc1`, the activation is 0.96% (active).

`O=C(Nc1ccc2c(c1)OCCO2)C1c2ccccc2OCC(=O)N1Cc1ccccn1` (stereo not drawn): the activation is -0.32% (inactive).

`CC(C)CNc1cccc2c1S(=O)(=O)N(Cc1cn(Cc3ccccc3C(F)(F)F)nn1)Cc1ccccc1O2`: the activation is -0.93% (inactive).

On to `CCC(=O)Nc1ccc2nn(-c3ccc(F)cc3)nc2c1`, for which the activation was 1.14% (active).

For the molecule `NC1=NN(c2cccc(C(=O)O)c2)C(=O)C1`, the activation is 0.3% (inactive).

Regarding `COC(=O)C1CN(CC(C)C)CCS(=O)(=O)N1Cc1ccc(C)cc1` (stereo not drawn), the activation is -0.69% (inactive).

Consider `CCCCCNC(=O)C(c1ccc(OC)cc1)n1c(=O)c(-c2ccccc2)nc2ccccc21` (stereo not drawn), for which the activation was -0.6% (inactive).

Turning to `CCC1CCc2c(sc(NC(C)=O)c2C#N)C1` (stereo not drawn), the activation is -1.82% (inactive).

Turning to `Nc1nonc1C(=O)NCCc1ccccc1`, the activation was -1.42% (inactive).

As for `O=c1onc(-c2cccs2)n1Cc1ccccc1`, the activation is -1.05% (inactive).

With `Clc1ccc(-n2c(COc3ccccc3)nnc2SCc2nc3ccccc3[nH]2)cc1`, the activation is -1.69% (inactive).

For `O=S(=O)(c1ccc(Br)cc1)c1nc(-c2ccccc2)oc1N1CCOCC1`, the activation was -0.79% (inactive).

`COc1ccc(C)cc1S(=O)(=O)NCCc1ccccc1`: the activation is -0.72% (inactive).

On to `CC(=O)c1cc(-c2ccc3ccccc3c2)c(=O)n2c1CCC2`, for which the activation is -1.47% (inactive).

For `C[C@H](C(=O)N(C)c1ccccc1)[C@@H](O)c1ccc2ccccc2c1`, the activation was -0.52% (inactive).

Take `Cc1cc(OC(=O)c2ccccc2Cl)ccc1N1C(=O)CCC1=O`: the activation was -1.58% (inactive).

For the molecule `CCOc1ccc(Oc2c(Cl)cnn(-c3ccc(C)cc3)c2=O)cc1`, the activation is -1.17% (inactive).

As to `COc1ccc(C2CC=C(C(=O)O)C(c3ccccc3F)N2S(=O)(=O)c2ccc(C)cc2)cc1OC` (stereo not drawn), the activation was 1.37% (active).

Regarding `COc1ccc(OC)c(S(=O)(=O)NCCC(C)C)c1`, the activation was 1.47% (active).

On to `COc1ccccc1-c1nnc(NC(=O)c2ccc3ncsc3c2)o1`, for which the activation was 0.27% (inactive).

For `O=C1CC(c2ccc3c(c2)OCO3)N=C2N(CC3CC3)C/C(=C/c3ccccc3)N12` (stereo not drawn), the activation was -1.93% (inactive).

As for `CCc1ccccc1NC(=O)CSc1nnc(-c2cccs2)o1`, the activation is -1.52% (inactive).

Regarding `COc1ccc(NC(=O)c2ccc(OC)cc2)cc1`, the activation is 0.92% (active).

Take `O=C(Cn1nc(C(F)(F)F)c2c1CCC2)NCc1ccc(F)cc1`: the activation is -0.8% (inactive).

Take `CCn1c(=O)n2n(c1=O)[C@@]1(C=C3CCCC[C@H]32)N=C(NC(=O)c2ccccc2)N(Cc2ccccc2)[C@H]1Cc1ccccc1`: the activation is -1.66% (inactive).

Consider `COC(=O)[C@H](C(C)C)N1CCc2nnn(Cc3ccc(C)cc3)c2-c2ccccc2S1(=O)=O`, for which the activation is -1.89% (inactive).

Take `COc1ccc(/C=C(/NC(=O)c2ccco2)C(=O)Nc2ccc(C(C)=O)cc2)cc1`: the activation is -1.1% (inactive).

Consider `CS(=O)(=O)c1ccccc1C(=O)Nc1ccc2sccc2c1`, for which the activation is -1.02% (inactive).

For the molecule `CN1[C@H](Cc2ccccc2)COc2cccc(N3CCSCC3)c2S1(=O)=O`, the activation was -0.12% (inactive).

On to `COc1cccc(NC(=O)Nc2ccc(F)cc2)c1`, for which the activation is 1.74% (active).

With `Cc1noc(C)c1/C=N/Nc1ccc2ccccc2n1`, the activation is 1.61% (active).

In the case of `COc1ccc(C(=O)CC(=O)c2ccc(C)cc2)c(O)c1`, the activation was -1.3% (inactive).

Consider `Cc1ccccc1NC(=O)C1CCN(c2ncccn2)CC1`, for which the activation is 0.24% (inactive).

With `COC(=O)C(C)Oc1ccc2c(-c3cccc([N+](=O)[O-])c3)cc(=O)oc2c1` (stereo not drawn), the activation is -1.35% (inactive).

With `O=S(=O)(Nc1ccc2nc(-c3ccco3)[nH]c2c1)c1ccccc1`, the activation is -0.88% (inactive).

In the case of `COC(=O)CCc1sc(Nc2ccc(Br)cc2)nc1-c1ccc(OC)cc1`, the activation was -1.64% (inactive).

For `COC(=O)C1CN(CCc2ccccc2)CCS(=O)(=O)N1Cc1cccc(Cl)c1` (stereo not drawn), the activation is -0.43% (inactive).

On to `COC[C@@H]1CCCN1c1ccc2c(c1)O[C@H](C)CCN(C1CC1)S2(=O)=O`, for which the activation is -1.91% (inactive).

Consider `Cc1ccc(-n2c(SCC(=O)Nc3ccc(S(=O)(=O)Nc4nccs4)cc3)nnc2-c2cccnc2)cc1`, for which the activation is -1.03% (inactive).

On to `O=C(CCCCCN1C(=O)C2C3C=CC(C3)C2C1=O)Nc1ccccn1` (stereo not drawn), for which the activation is -1.93% (inactive).

Regarding `C=CCn1c(SCC(=O)/C(C#N)=C(\C)N)nc2sc(C)c(C)c2c1=O`, the activation was -1.37% (inactive).

With `COc1cccc(C(O)Cc2nc3ccccc3n2C)c1OC` (stereo not drawn), the activation is -1.62% (inactive).

Consider `Cc1cc(C)cc(NC(=O)N2CCC(N(C)CCC(C)C)CC2)c1`, for which the activation is -1.43% (inactive).

For `Cc1csc(NC(=O)Nc2ccccc2[N+](=O)[O-])n1`, the activation is 2.54% (active).

With `O=C(c1ccncc1)N1CC[C@H]2[C@H](CCCN2Cc2ccc(F)cc2)C1`, the activation is -0.89% (inactive).

As to `Cc1cc(NC(=O)Nc2ccccc2[N+](=O)[O-])no1`, the activation is 0.25% (inactive).

For `COC(=O)c1ccc(NC(=S)Nc2cccc(C)n2)cc1`, the activation is -0.35% (inactive).

As for `COC1=C[C@H](C(=O)NCCNC(C)=O)[C@H](C)[C@@H](c2ccccc2)CC1=O`, the activation is -1.26% (inactive).

Regarding `Cc1ccc(NC(=O)c2cc3ccccc3o2)cc1`, the activation is 2.98% (active).

On to `Cc1cccc(C(=O)Nc2c(-c3ccc(F)cc3)nc3ncccn23)c1`, for which the activation is -1.19% (inactive).

In the case of `Cc1csc(SCC(=O)Nc2sccc2C#N)n1`, the activation is 0.96% (active).

As for `CC(=O)c1cc(C#N)c(SCC(=O)Nc2nccs2)nc1C`, the activation is -0.91% (inactive).
